Reference: PubChem BioAssay (EPA / NIEHS)
Calls of active or inactive are those of the source. Rule for the calls: active = hit-call score of the fitted dose curve at least 0.9, where 1 is the maximum; inactive = score below 0.9.

Assay: BSK_3C_TissueFactor: BioMAP Diversity Plus: 3C Assay for Tissue Factor Biomarker Activity (AID 2282997)
Details: BioMAP 3C HUVEC, tissue factor biomarker readout; actives raise or lower the signal
Method: BSK_3C is a cell-based, multiplexed-readout assay that uses umbilical vein endothelium, a human vascular primary cell, with measurements taken at 24 hours after chemical dosing in a 96-well plate.BSK_3C_TissueFactor is an assay component measured in the BSK_3C assay. It measures Tissue Factor antibody related to regulation of gene expression using ELISA technology.Data from the assay component BSK_3C_TissueFactor was analyzed into 1 assay endpoint. This assay endpoint, BSK_3C_TissueFactor, was analyzed with bidirectional fitting relative to DMSO as the negative control and baseline of activity. Using a type of binding reporter, gain or loss-of-signal activity can be used to understand changes in the signaling as they relate to the gene F3. Furthermore, this assay endpoint can be referred to as a primary readout, because this assay has produced multiple assay endpoints where this one serves a signaling function. To generalize the intended target to other relatable targets, this assay endpoint is annotated to the cytokine intended target family, where the subfamily is coagulation factor.
The levels of cell surface (or secreted, indicated by the prefix "s") biomarker endpoints were measured by ELISA. Overt cytotoxicity to cells in confluent adherent cultures (all systems other than the BT system) was assessed by measuring total protein levels using sulforhodamine B (SRB) staining in parallel cultures at the time of biomarker measurements, indicated as SRB endpoints. For proliferation assays for adherent cell types, individual cell types are cultured at sub-confluence and relative cell numbers quantified by SRB staining at time points optimized for each system (48 h: 3C and CASM3C systems; 72 h: BT and HDF3CGF systems; 96 h: SAg system). SRB was performed by staining cells with 0.1% SRB after fixation with 10% TCA and reading wells at 560 nm.Viability and proliferation of PBMC (T cells) was quantified by Alamar Blue reduction for the SAg and BT systems. For PBMC viability (referred to as PBMC Cytotoxicity within the assay endpoint names), cells were plated (75,000/well in a 96-well plate) and then chemical samples added for 1 h before addition of activators, SEB and TSST-1 (20 ng/mL final concentration each). Cells were incubated for 90 h. Then, Alamar Blue (20 uL/well) (Invitrogen, Cat DAL1100) was added for 6 h, and the plates were read with a fluorescence microplate reader at 546/580 nm (excitation/emission). For PBMC proliferation, cells were plated and activated as above but incubated for only 16 h prior to addition of Alamar Blue. Plates were read after 6 h.

SMILES | outcome | AC50
CCNc1ccccc1 | inactive | –
O=C(O)CCN(C1(C(=O)NO)CCCC1)S(=O)(=O)c1ccc(Oc2ccc(F)cc2)cc1 | inactive | –
CCc1cc(SCc2sc(-c3ccc(C(F)(F)F)cc3)nc2CN2CCN(c3ccc(OC)cc3)CC2)ccc1OCC(=O)O | – | 12.4 µM (active)
Cc1c(-c2cccnc2)c2ccccc2n1CCCCC(=O)O | inactive | –
Cc1ccc(O)cc1 | inactive | –
CC(=O)c1ccc2c(c1)[C@H](NC(=O)c1ccc(F)cc1)[C@@H](O)C(C)(C)O2 | inactive | –
Cn1c(=O)c2c(ncn2C)n(C)c1=O | inactive | –
CCOCCO | inactive | –
Cc1ccc(C)c(O)c1 | inactive | –
CCCCCCCCCCCCc1ccccc1 | inactive | –
O=C(O)CC(O)C(=O)O (stereo not given) | inactive | –
CCn1nc(Cc2ccccc2)cc1C1CCN(C[C@H]2C[C@H](N(C)[C@@H](C(=O)O)C(C)C)C[C@@H]2c2cccc(F)c2)CC1 | inactive | –
CC(=O)OC[C@H]1O[C@@](COC(C)=O)(O[C@H]2O[C@H](COC(C)=O)[C@@H](OC(C)=O)[C@H](OC(C)=O)[C@H]2OC(C)=O)[C@@H](OC(C)=O)[C@@H]1OC(C)=O | inactive | –
COCCOCCOCCOC | inactive | –
Cn1cnc([N+](=O)[O-])c1Sc1ncnc2nc[nH]c12 | inactive | –
CCN(C(=O)c1cc(C)cc(OC[C@H](C)Nc2ccncc2)c1)C(C)C | inactive | –
O=C(OC[C@H]1O[C@@H](OC(=O)c2cc(O)c(O)c(OC(=O)c3cc(O)c(O)c(O)c3)c2)[C@H](OC(=O)c2cc(O)c(O)c(OC(=O)c3cc(O)c(O)c(O)c3)c2)[C@@H](OC(=O)c2cc(O)c(O)c(OC(=O)c3cc(O)c(O)c(O)c3)c2)[C@@H]1OC(=O)c1cc(O)c(O)c(OC(=O)c2cc(O)c(O)c(O)c2)c1)c1cc(O)c(O)c(OC(=O)c2cc(O)c(O)c(O)c2)c1 | – | 7.77 µM (active)
Clc1nc(Cl)c(Cl)c(Cl)c1Cl | inactive | –
CC(C)(O)c1coc(S(=O)(=O)NC(=O)Nc2c3c(cc4c2CCC4)CCC3)c1 | inactive | –
COc1ccc2sc(C(=O)Nc3nnn[nH]3)c(OC(C)C)c2c1 | – | 22.5 µM (active)

SMILES | outcome | AC50
CC(=O)OCCC(C)C | inactive | –
O=P(OC(CCl)CCl)(OC(CCl)CCl)OC(CCl)CCl | – | 8.26 µM (active)
C1N2CN3CN1CN(C2)C3 | inactive | –
Oc1ccc2c(c1)-c1ccccc1C2 | – | 0.791 µM (active)
C1=CCCC=CCCC=CCC1 | inactive | –
O=C(O)c1cc(N=Nc2ccc(S(=O)(=O)Nc3ccccn3)cc2)ccc1O | inactive | –
CCCCC(CC)COC(=O)CCCCCCCCC(=O)OCC(CC)CCCC (stereo not given) | inactive | –
COc1cccc(-c2ccc(/C=C\CN3CCCCCC3)cc2Cl)c1 | – | 31.5 µM (active)
CC(C)=CCC/C(C)=C\CO | inactive | –
Fc1ccccc1[C@@H](F)COC1CCC(Nc2ncnc3[nH]ncc23)CC1 (stereo not given in full) | – | 35.2 µM (active)
C=CCCCCCCCCC(=O)O | inactive | –
CCCCCCCCCCCCCCCO | inactive | –
CCOC(=O)COc1ccc2c(c1)CC(NCC(O)c1cccc(Cl)c1)CC2 (stereo not given) | – | 33 µM (active)
CC(O)CN(CCN(CC(C)O)CC(C)O)CC(C)O (stereo not given) | inactive | –
CCCCCCc1ccc(O)cc1O | – | 33.8 µM (active)
CC(C)CC(C)(O)C#CC(C)(O)CC(C)C (stereo not given) | inactive | –
CC[C@H]1CC[C@H](NCc2cc3c(cc2OC)[C@H]2C[C@H]2C(=O)N3C)[C@H](c2ccccc2)N1 | inactive | –
Nc1nc2ncc(CNc3ccc(C(=O)N[C@@H](CCC(=O)O)C(=O)O)cc3)nc2c(=O)[nH]1 | inactive | –
Cc1ccc(S(=O)(=O)O)cc1C | inactive | –
CC(C)CCCCCCOC(=O)c1ccc(C(=O)OCCCCCCC(C)C)c(C(=O)OCCCCCCC(C)C)c1 | inactive | –
